A selection: hits, their analogues and other compounds. The true share with any hit is near 5.7%.
AHR activator: activates the human aryl hydrocarbon receptor; AHR-responsive luciferase reporter cells, luminescence; P35869; hit rate 2.5% among 320,000; activation, % at 5 µM; in the data active = activation above about 47%;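 note: 0% = vehicle wells and 100% = reference agonist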
ssDAF12 agonist: activators of S. stercoralis DAF-12 nuclear receptor | hit rate 1% among 370,000 | AID 652126 | activation, % at 6.8 µM | HEK293 ssDAF-12/GRIP1 lit1-tk-luc reporter, luminescence; % of 3 µM dafachronic acid response;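 active = activation above the mean over all tested compounds plus 3 SD, cut at about 0.9% in these data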;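 note: 0% = DMSO-only wells and 100% = 3 µM delta7-dafachronic acid wells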
hgDAF12 agonist: agonists of H. glycines DAF-12 nuclear receptor; HEK293 GAL4-hgDAF12 UAS-luciferase reporter, agonist luminescence; normalized to butyrate control; activation, % at 6.8 µM; hit rate 1.8% among 370,000;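 active = activation above a cutoff set at the mean of all screened compounds plus 3 SD, cut at about 10% in these data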;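 note: 0% = DMSO wells and 100% = sodium butyrate wells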
DAX1 inh-1: inhibits human nuclear receptor DAX1. P51843. HEK293 Gal4-DAX1 luciferase reporter, luminescence. AID 504766. inhibition, % at 6.75 µM. hit rate 0.99% among 340,000;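 active = inhibition above the mean over all tested compounds plus 3 SD, cut at about 4.2% in these data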;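 note: 0% = DAX1-transfected cells with DMSO and 100% = empty-vector control cells with DMSO; inhibition shows as a rise in luminescence from relieved DAX1 repression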
DAX1 inh-2: inhibitors of DAX1 repression of SF-1 activated StAR promoter; HEK293T StAR-luciferase reporter, SF-1/DAX-1 repression relief; inhibition, % at 6.8 µM; hit rate 1.1% among 370,000;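 active = inhibition above the mean over all tested compounds plus 3 SD, cut at about 3.6% in these data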;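 note: 0% = DAX-1 cells with DMSO and 100% = cells lacking DAX-1 with DMSO; higher inhibition means more luminescence from relief of DAX-1 repression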
hcDAF-12 act: activates DAF-12 receptor from parasite H. contortus; HEK293 hcDAF-12 lit1-tk-luc reporter, luminescence; 0% DMSO, 100% Δ7-dafachronic acid; activation, % at 6.8 µM; hit rate 1.4% among 370,000; AID 652067;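 active = activation above the mean of all tested compounds plus 3 SD, cut at about 5.5% in these data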;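 note: 100% = response to 3 µM Δ7-dafachronic acid high control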
* hit, by the source's call; . = not tested or not shown.

SMILES | AHR activator | ssDAF12 agonist | hgDAF12 agonist | DAX1 inh-1 | DAX1 inh-2 | hcDAF-12 act
CCOc1ccc(C(=O)NC2CCN(C(=S)Nc3ccccc3C)CC2)cc1 | 3 | -1 | 0 | 2 | 2 | 0
Cc1cccc(-c2nc(CSCC(=O)NCc3cccs3)c(C)o2)c1 | 4 | -1 | -3 | -1 | -1 | -3
c1ccc(CNc2nc3ccccc3n3cnnc23)nc1 | 50* | -1 | 0 | -1 | 0 | -4
Cc1csc(=NC(=O)c2ccccc2)n1C | 42 | 1 | 10 | 1 | 2 | 3
CC(OC(=O)c1cc[n+]([O-])cc1)C(=O)NCc1ccccc1 (centres undefined) | 3 | -1 | 3 | 4.7* | -1 | 0
CC(C)[C@@H]1CC[C@@H](C)c2c(-c3ccccc3)n[nH]c21 | -2 | -1 | 1 | 0 | 0 | -2
CCOc1ccc(-n2cc(-c3ccccc3)c3c(SC(C)C(=O)OC)ncnc32)cc1 (centres undefined) | 1 | -1 | 1 | -1 | -1 | 1
COc1ccc(OC)c(/C=N/NC(=O)CCCC(=O)Nc2cccc(Br)c2)c1 | 70* | -1 | 3 | -1 | -1 | -2
Cc1cccc2nc(-c3ccco3)c(Nc3ccccc3)n12 | 1 | -2 | 2 | -1 | -1 | -2
O=C(c1cnc2nc3ccccc3n2c1)c1cc(F)ccc1O | 28 | 0 | 7 | 0 | 3 | 5.6*
Cc1cc(Nc2ccc(Cl)cc2)n2ncnc2n1 | . | -1 | 2 | 2 | 0 | -2
CN(C)C(=O)N1CCN(c2nc(-c3ccccc3)cs2)CC1 | -1 | -1 | 10 | 4.6* | 1 | 0
Nc1c(C(=O)Nc2ccc(S(=O)(=O)N3CCCC3)cc2)sc2nc3ccc(OC(F)(F)F)cc3cc12 | 27 | . | . | -1 | . | .
c1ccc(NC2=NCCN2CC2CCCCC2)cc1 | 6 | -1 | -2 | 0 | 0 | -1
O=C(O)c1nnsc1-c1csnn1 | . | -1 | 2 | 0 | 0 | -1
COc1ccc(/C=C/c2nc(N)nc(-c3ccccc3O)n2)cc1 | 59* | 0 | 1 | -1 | 1 | 1
O=C(N/N=C/c1ccccc1)c1ccco1 | 7 | -1 | 8 | 5.8* | 1 | 2
C#CCn1cc(/C=N/Nc2nc3ccccc3[nH]2)c2ccccc21 | 127* | -1 | -10 | -4 | -4 | -4
Cc1cccc(NC(=O)Nc2ccncc2)c1 | 53* | 1.1* | 4 | 0 | 0 | -1
O=C(/C=C\Nc1ccccn1)c1ccc(Cl)cc1 | -2 | 0 | 7 | -4 | 4.2* | 6
O=C(/C=C/c1ccc2c(c1)OCCO2)c1ccccc1 | 1 | -1 | 11* | . | 1 | 4
c1ccc(-c2nccc(-c3ccc(-n4cnc5ccccc54)cc3)n2)cc1 | 35 | -1 | 1 | 1 | 0 | 2
Cc1cc(/C=C(\C#N)c2nc3ccccc3[nH]2)c(C)n1C | 55* | -1 | 3 | 0 | 2 | 2
COCCNC(=S)Nc1ccc(N2CCOCC2)c(S(=O)(=O)Nc2ccc(Cl)cc2)c1 | . | 0 | 2 | 0 | 0 | 1
Cc1ccc(S(=O)(=O)N2C[C@H]3[C@H]4C(=O)N(c5ccccc5)C(=O)[C@H]4CC(=O)[C@H]3[C@@H]2c2cccc3ccccc23)cc1 | . | 0 | 3 | . | 4.3* | 2
SMILES | AHR activator | ssDAF12 agonist | hgDAF12 agonist | DAX1 inh-1 | DAX1 inh-2 | hcDAF-12 act
CCc1n[nH]c(=S)n1/N=C/c1ccccc1OCc1ccc(Cl)cc1 | 66* | -2 | 3 | 2 | 0 | -1
O=C(Nc1ccc(F)cc1F)Nc1csc2ccccc12 | 51* | 0 | 1 | . | 1 | 1
CC1CCCCN1Cc1c(O)ccc2c(=O)c(-c3ccc(Br)cc3)coc12 (centres undefined) | . | -1 | -2 | 0 | -1 | 0
Cn1c(CNC(=O)c2ccc(F)cc2)cc2ccccc21 | 14 | 1.0* | 1 | 4.3* | -1 | 1
C[C@H](Cc1ccccc1)Nc1ncnc2c1ncn2[C@@H]1O[C@H](CO)[C@@H](O)[C@H]1O | 2 | -1 | 1 | 0 | 3.8* | -3
O=C(Nc1ccc2nccnc2c1)Nc1ccccc1Cl | -5 | -2 | 11* | 2 | 0 | -1
COc1ccc(/C=N/NC(=O)c2ccc3c(c2)OCCO3)cc1[N+](=O)[O-] | 1 | -2 | 3 | 0 | 0 | 2
O=C(Cc1cccs1)NCc1cccc(Cl)c1 | . | 0 | 6 | 1 | 0 | -1
COc1ccc(C(OC(=O)c2ccco2)C(=O)NC2CCCCC2)cc1OC (centres undefined) | 0 | -1 | -1 | 1 | 0 | -2
COc1ccc(C2=Nn3c([n+](C)c4ccccc43)SC2)cc1 | 59* | -3 | -10 | -5 | -4 | -4
COc1ccc(Br)cc1C(=O)Nc1ccc(Cc2ccncc2)cc1 | 59* | -1 | 1 | 0 | -1 | 4
CCc1ccc(C(=O)Nc2ccc(C)c(NS(C)(=O)=O)c2)cc1 | 65* | -2 | 2 | . | 0 | 2
C/C(Cc1ccccc1)=N/NC(=O)CNC(=O)C(c1ccccc1)c1ccccc1 | 1 | 0 | 0 | 0 | 0 | 6.0*
CC(C)(C)S(=O)(=O)N1Cc2cc(=O)n(Cc3ccccc3)c(CCO)c2[C@@H]1CCO | . | -1 | 4 | -1 | 0 | -1
O=[N+]([O-])c1ccc(O)c(/C=N/n2cnc3ccccc32)c1 | 56* | -2 | 1 | 0 | 0 | -2
CCOC(=O)CN1CC23C=CC(O2)C(C(=O)Nc2cc(OC)ccc2OC)C3C1=O (centres undefined) | 6 | -1 | -3 | 4.9* | 0 | -2
O=C(Nc1ccc(F)cc1)Nc1ccccc1F | 5 | -1 | 11* | 0 | 1 | 3
O=C(Nc1ccc2c(c1)OCO2)N1CCCC1 | 70* | -1 | 9 | 1 | 1 | 2
COc1cc(OC)cc(-c2c(-c3ccc(F)cc3)c3cc(-c4ccc5[nH]ccc5c4)ccc3n2C)c1 | -2 | -2 | -1 | 2 | 0 | 0
CCn1c(=O)cc(N2CCN(Cc3ccccc3)CC2)[nH]c1=O | -1 | -2 | -2 | 0 | 0 | 0
C[C@@H]1CN([C@@H](C)CO)C(=O)c2cccc(NC(=O)Nc3cccc4ccccc34)c2O[C@H]1CN(C)S(=O)(=O)c1ccc(Cl)cc1 | . | -2 | -6 | . | . | -1
CC(C)c1nc2sc3c(c2c(=O)o1)CCCC3 | 4 | 0 | 1 | 0 | 0 | 0
CC12CCC(=O)N1C(C(=O)NCc1ccccc1F)CS2 (centres undefined) | 1 | -1 | 0 | 2 | 3 | -1
Cc1cc(=O)c2c(C)nn(-c3ccccc3)c2[nH]1 | 0 | -1 | 2 | 0 | 0 | 1
COc1ccc(-c2ccc(OC)cc2)cc1 | 3 | 0 | 1 | 2 | 0 | 1
CCC(C)c1ccccc1NC(=O)c1cc2cccc([N+](=O)[O-])c2[nH]1 (centres undefined) | 55* | -1 | 0 | . | -1 | 2
